Among the data in PubChem BioAssay (NCI) are growth values, retold here.

What all share (assay): NCI-60 one-dose screen, 48 h (100 = growth as untreated, 0 = no growth, -100 = all killed)
Conditions in all cases: 10 µM unless noted

Experiment [1] has as its system DU-145 prostate.
Experiment [2] relates to K-562 leukemia.
For experiment [3], the system named is MALME-3M melanoma.
In experiment [4] the test system is MDA-MB-231 breast.
In experiment [5] the test system is SF-268 CNS.
Experiment [6] relates to SF-539 CNS.
In experiment [7] the test system is UACC-257 melanoma.
The subject of experiment [8] is HCT-15 colon.
Experiment [9] deals with HT29 colon.
For experiment [10], the system named is SNB-75 CNS.
Experiment [11] deals with SNB-19 CNS.
The test system of experiment [12] is U251 CNS.
Experiment [13] has as its system PC-3 prostate.
Experiment [14] concerns SK-MEL-5 melanoma.
The test system of experiment [15] is UACC-62 melanoma.
The subject of experiment [16] is LOX IMVI melanoma.
The test system of experiment [17] is SK-MEL-28 melanoma.
The test system of experiment [18] is RXF 393 renal.
The subject of experiment [19] is SF-295 CNS.
For experiment [20], the system named is M14 melanoma.

Compounds without any hit were thinned out: in the full panel of roughly 83,000, 20% have a hit.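 Method: cells in 96-well plates; compound added at one concentration; 48 h incubation; percent growth measured; values under 10 scored active.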 Unmarked numbers belong to inactive results. Activity calls are given as the source filed them.

In the case of `CCCCn1c(-c2ccc(F)cc2)nc2cc(OC)c(OC)cc2c1=O`, the growth is 111% in experiment [1]; 85.5% in experiment [2]; 71.8% in [3]; 87.1% in [4]; 101% in experiment [5]; 101% in [6]. Further, the growth was -32.2% (active) in experiment [7]; 105% in experiment [8]; 107% in experiment [9]; 98.8% in [10]; 97.6% in experiment [11]; 105% in experiment [12]. For the same compound, the growth in experiment [13] is 102%; in experiment [14] it was 89.8%; in experiment [15] it was 81.8%; in experiment [16] it was 98.3%; in [17], 97.5%.
As for `COc1cc(C2C=C(C)N=C3SC=NN32)cc(OC)c1OC` (stereo not drawn), the growth in experiment [1] is 115%; in experiment [2], 108%; in experiment [4] it was 104%; in experiment [18] it was 113%; in experiment [5], 111%; in experiment [19], 107%. Besides, the growth in experiment [6] is 99.1%; in experiment [7], 94.8%; in experiment [20], 109%; in [8] it was 106%; in experiment [9], 101%; in [10] it was 105%. Besides, the growth is 95.9% in experiment [11]; 93.5% in experiment [12]; 72.7% in experiment [13]; 103% in [14]; 100% in experiment [15]; 95.8% in [16]. In addition, the growth in experiment [17] was 100%.
In the case of `CC1(C)C(N(O)C(=O)Nc2ccc(Cl)cc2)N(c2ccc(Cl)cc2)C(=O)N1CC(=O)N/N=C/C=C/c1ccc([N+](=O)[O-])o1` (stereo not drawn), the growth was 12.5% in [1]; 13.1% in experiment [2]; -42.6% (active) in [3]; -48.7% (active) in experiment [4]; -77.9% (active) in experiment [18]; 54.9% in [19]. For the same compound, the growth in experiment [6] was -73.3% (active); in experiment [7] it was -33.7% (active); in experiment [20], -65.6% (active); in experiment [8], 37.5%; in [9], -43% (active); in experiment [10] it was 9.93% (active). Further, the growth in experiment [11] was 48.5%; in [12] it was -14.4% (active); in experiment [13] it was 8.77% (active); in experiment [14] it was -96.5% (active); in experiment [15] it was -40.5% (active); in experiment [16] it was 0.58% (active). The growth in experiment [17] was -55.5% (active).
On to `Cc1cc(O)ccc1C1=NN(c2ccc(S(N)(=O)=O)cc2)C(=O)CC1`, for which the growth in experiment [1] was 89.9%; in [2], 15.7%; in [3], 45.3%; in experiment [4], 73.8%; in [5], 68.5%; in experiment [19] it was 30.4%. In addition, the growth in experiment [6] is 45.1%; in [7], 59.7%; in experiment [20], 29.7%; in [8], 35.2%; in experiment [9], 11.2%; in experiment [11], 82.3%. Further, the growth in experiment [12] is 53%; in experiment [13] it was 50.7%; in experiment [14] it was 25.2%; in experiment [15], 27.2%; in experiment [16] it was 63%; in experiment [17], 58%.
As to `Cc1cccc(C(=O)O)n1`, the growth in [1] was 116%; in experiment [2], 102%; in experiment [3], 111%; in experiment [4], 120%; in [5], 107%; in experiment [19], 98%. Besides, the growth in [6] was 99.7%; in [7], 105%; in experiment [20], 108%; in experiment [8], 99.4%; in experiment [9], 112%; in experiment [10] it was 103%. Further, the growth in [12] is 105%; in [13] it was 117%; in experiment [14], 98.3%; in experiment [15], 101%; in experiment [16], 101%; in experiment [17], 123%.
Take `COc1ccc(C2C3=C(COC3=O)N(CCO)c3cc(OC)c(OC)cc32)cc1` (stereo not drawn): the growth in [1] is 113%; in experiment [2] it was 82.5%; in experiment [4], 112%; in experiment [18], 114%; in experiment [5], 101%; in [19], 110%. The growth in [6] is 105%; in experiment [7], 116%; in experiment [20], 108%; in experiment [8], 98.9%; in experiment [9] it was 95.1%; in experiment [10] it was 93.3%. In addition, the growth is 109% in experiment [11]; 101% in experiment [12]; 106% in [13]; 100% in experiment [14]; 107% in [15]; 101% in experiment [16]. In experiment [17], the growth is 115%.
As for `COc1ccc2c(c1)N(CCO)C1=C(C(=O)OC1)C2c1cccc(Br)c1` (stereo not drawn), the growth is -27.2% (active) in experiment [1]; 13.6% in experiment [2]; -10.6% (active) in experiment [4]; 44.4% in experiment [18]; 25% in experiment [5]; -19.4% (active) in experiment [19]. The growth in experiment [6] was -6.97% (active); in [7], 60%; in experiment [20], 8.81% (active); in [8], 7.92% (active); in [9] it was -9.38% (active); in experiment [10] it was 29.2%. The growth in experiment [11] was 35.4%; in experiment [12] it was 14%; in experiment [13] it was 26.2%; in [14], 2.15% (active); in experiment [15], 25%; in experiment [16], 22.2%. Moreover, the growth in experiment [17] is 58.6%.
Consider `O=C1OCC2=C1C(c1ccc(Cl)c(Cl)c1)c1cc3c(cc1N2CCO)CCC3` (stereo not drawn), for which the growth in experiment [1] is 7.85% (active); in experiment [2] it was 19.7%; in experiment [4] it was 8.3% (active); in [18] it was 21%; in [5], 44.3%; in experiment [19], -9.42% (active). Besides, the growth in [6] is -10.2% (active); in experiment [7], 60.2%; in [20] it was 12.1%; in [8], 13.4%; in experiment [9], 3.94% (active); in [10], 18%. Moreover, the growth in experiment [11] was 32.5%; in experiment [12] it was 16%; in experiment [13], 25.5%; in [14], 30%; in [15], 13.7%; in experiment [16], 32.8%. The growth in experiment [17] is 47.3%.
